In PubChem BioAssay (NCATS) one finds Potency data, which are given here for 40 molecules.

The structures appear in SMILES notation. Records with an inconclusive call do not appear. Entries that show only a call come without a potency. The source made the active and inactive calls. Calls come from the whole dose curve; as a rule, active = well fitted inhibition curve with a large enough effect; inconclusive = small, poorly fitted or top-dose-only effect; inactive = no such curve, though single readings can be large or run the other way.
Potency is the fitted concentration of half-maximal effect.

The nature of this test: Counterscreen for APE1 Inhibitors: Fluorescent Dye Displacement Validation Assay (AID 1707). The following applies: fluorescent dye displacement from DNA; series mostly up to 57.1 µM. An excerpt: In order to distinguish true inhibitors of DNA-processing enzymes from promiscuous DNA-binding compounds among screening assay hits, we developed a homogeneous and miniaturized assay based on fluorescent dye displacement test as originally described by Tse and Boger (Accounts of Chemical Research (2004) 37: 61-69). The assay is based on the strong enhancement of fluorescence when Thiazole Orange (ThO) binds to double-stranded DNA: conversely, in the presence of a DNA-binding compound, Thiazole Orange is displaced from the DNA and its fluorescence is reduced.
Buffer. 50 mM Tris-HCl (pH7.5) containing 50mM NaCl, 2 mM MgCl2, and 0.01% Tween-20.
Buffer containing 250 nM ThO in columns 3 and 4 as negative control (no dsDNA).
Reaction mixture: 250 nM ThO and 50 nM dsDNA at final concentration dispensed throughout the plate: in columns 1, 2, 5-48. Column 1 is neutral (100% activity).
5''TAMRA- TC ACC FTC GTA CGA CTC
3'' AG TGG GAG CAT GCT GAG
where F denotes tetrahydrofuran.
Control: Pintool transfer of control compound WB64 (W4761, Sigma-Aldrich) to column 2 of all assay plates as a two-fold 16-point dilution in duplicate (concentration range 5.75 uM - 0.175 nM).
Four uL of reaction mixtures were dispensed to 1536-well Greiner black solid bottom plates. Compounds (23 nL) were transferred […] in order to measure the endpoint fluorescence using 480 nm excitation and 540 nm emission fluorescence protocol.
`OCc1cnc[nH]1`: the Potency entry is “inactive”. With `NC(=O)c1cc(N2CC2)c([N+](=O)[O-])cc1[N+](=O)[O-]` the entry was “inactive”; with `CCCN1CCCC2Cc3[nH]ncc3CC21` (stereo not given), “inactive”.

Consider `COc1ccc2c(c1)C13CCCCC1C(C2)N(C)CC3` (stereo not given), for which the Potency result was “inactive”.

Turning to `CN1C2CCC1CC(OC(c1ccccc1)c1ccc(Cl)cc1)C2` (stereo not given), the Potency result is “inactive”. With `C[N+]1(C)CCN(c2ccccc2)CC1` the entry was “inactive”; with `c1ccc2c(N3CCNCC3)cccc2c1`, “inactive”; with `CCn1cnc2c(Nc3cccc(Cl)c3)nc(N[C@@H]3CCCC[C@@H]3N)nc21`, “inactive”. As for `O=[N+]([O-])c1cc(O)c(O)c([N+](=O)[O-])c1`, the entry is “inactive”; as for `C[C@H](N)CN1CCc2ccc(Br)cc21`, “inactive”. As for `COc1ccc2[nH]cc(CCN)c2c1`, the entry is “inactive”.

Turning to `C=CCN1CCC23c4c5ccc(O)c4O[C@H]2C(=O)CC[C@@]3(O)C1C5` (stereo not given in full), the Potency result was “inactive”. As to `c1ccc2cc(CC3=NCCN3)ccc2c1`, the Potency entry is “inactive”. As for `NC(N)=NOCC[C@H](N)C(=O)O`, the entry is “inactive”; as for `CCOC(=O)c1ncn2c1[C@@H]1CCCN1C(=O)c1cc(OC)ccc1-2`, “inactive”; as for `NC(=O)CI`, “inactive”.

As to `COc1ccc2c(c1)[C@@]13CCCC[C@H]1[C@@H](C2)NCC3`, the Potency entry was “inactive”.

Turning to `C[N+]1(C)CCC(OC(=O)C(c2ccccc2)c2ccccc2)CC1`, the Potency entry is “inactive”. As for `CCS(=O)(=O)Nc1cccc(C(=C2CCCCC2)c2cnc[nH]2)c1`, the Potency entry is “inactive”. As for `COc1ccc2[nH]c3c(c2c1)CCNC3`, the entry is “inactive”; as for `NC(CCCCCP(=O)(O)O)C(=O)O` (stereo not given), “inactive”; as for `C[C@H](Cc1ccc2c(c1)OC(C(=O)O)(C(=O)O)O2)NC[C@H](O)c1cccc(Cl)c1`, “inactive”.

For the molecule `C#CCN[C@H](C)Cc1ccccc1`, the Potency result was “inactive”. As for `CN1CCC(c2c[nH]c3ccc(O)cc23)CC1`, the entry is “inactive”; as for `CC(C)(C)c1cc(C=C(C#N)C#N)cc(C(C)(C)C)c1O`, “inactive”; as for `Nc1ccc(CCN2CCN(c3cccc(C(F)(F)F)c3)CC2)cc1`, “inactive”. With `CC(N)Cc1c[nH]c2ccc(OCc3cccs3)cc12` (stereo not given) the entry was “inactive”. Consider `NCCc1c[nH]c2ccc(C(N)=O)cc12`, for which the Potency entry is “inactive”.

Regarding `CN(N=O)c1ccc(O)c(O)c1`, the Potency is 14.1 µM (active).

With `O=C1CC[C@@]2(O)C3Cc4ccc(O)c5c4C2(CCN3CC2CC2)[C@H]1O5` (stereo not given in full), the Potency result is “inactive”. As for `CC12NC(Cc3ccccc31)c1ccccc12` (stereo not given), the entry is “inactive”; as for `CCCN(CCC)[C@@H]1CCc2cccc(O)c2C1`, “inactive”. With `Cc1c2ccncc2c(C)c2c1[nH]c1ccccc12` the entry was “inactive”; with `O=[N+]([O-])c1ccc2nc(N3CCNCC3)ccc2c1`, “inactive”; with `N[C@@H](Cn1oc(=O)[nH]c1=O)C(=O)O`, “inactive”.

For the molecule `CCN(CC)c1ncnc2c1ncn2[C@@H]1O[C@H](COP(=O)(O)OP(=O)(O)C(Br)(Br)P(=O)(O)O)[C@@H](O)[C@H]1O`, the Potency entry was “inactive”. On to `CC(Cc1ccc(OCC(=O)O)cc1)NCC(O)c1cccc(Cl)c1` (stereo not given), for which the Potency result was “inactive”. With `CC(C)CC(NP(=O)(O)O[C@@H]1O[C@@H](C)[C@H](O)[C@@H](O)[C@H]1O)C(=O)NC(Cc1c[nH]c2ccccc12)C(=O)O` (stereo not given in full) the entry was “inactive”; with `C[C@@H]1O[C@H](C[N+](C)(C)C)CS1`, “inactive”; with `Cc1o[nH]c(=O)c1CC(N)C(=O)O` (stereo not given), “inactive”.
